This is part of a sample that, as a whole, favours compounds with a hit. Of some 83,000 tested, about 20% had one in any assay.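 Negative percent growth values reflect cell death: -40 means 40% of the cells present at the start died, and -100 means all died.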 The source made the active and inactive calls. Rule for the calls: active = growth percent below 10; inactive = the rest.

One test concerns A498 renal. Put plainly: NCI-60 one-dose screen, 48 h (100 = growth as untreated, 0 = no growth, -100 = all killed). The settings on record: 10 µM unless noted.
With `CC(=O)Nc1nc(C(=O)N2N=C(C)/C(=C/c3cccs3)C2=O)cs1`, the growth is 115% (inactive).
Take `CN1C(=O)[C@H]2c3c1cccc3[C@@]13NC(=O)O[C@H]1[C@H](CCC3(C)C)C2(C)C`: the growth is 107% (inactive).
As for `CC(=O)C1CCC(C)=CC1=O` (stereo not drawn), the growth is 87.6% (inactive).
Turning to `COc1cccc(-n2cc(-c3nc(Cl)c4ccccc4n3)nn2)c1`, the growth is 72.9% (inactive).
Turning to `Nc1c(C(=O)Nc2cccc(Cl)c2Cl)sc2nc3c(cc12)C(=O)CCC3`, the growth is -3.22% (active).
In the case of `COc1cc(/C=C2\CCCC3=C2NC(C)=NC3c2cc(OC)c(OC)c(OC)c2)cc(OC)c1OC` (stereo not drawn), the growth is 16.3% (inactive).
In the case of `O=c1[nH]c(-c2cn(-c3ccc(Cl)cc3)nn2)nc2ccccc12`, the growth was 24.7% (inactive).
On to `CC/C(=C(\c1ccc(O)cc1)c1ccc(OCCN(C)CCN(C)C(=O)CCC(=O)c2c(C)[nH]c(/C=C3\N=C(c4ccc[nH]4)C=C3OC)c2C)cc1)c1ccccc1`, for which the growth was 65.2% (inactive).
On to `Cc1cc(Nc2nc(-c3ccncc3)nc3ccccc23)n[nH]1`, for which the growth was 4.45% (active).
Regarding `COc1cc(C2C=C(C)N=C3SC=CN32)cc(OC)c1OC` (stereo not drawn), the growth was 106% (inactive).
Turning to `COC1=CC(c2ccc[nH]2)=N/C1=C\c1[nH]c(C)c(C(=O)CCC(=O)Oc2ccc3c(c2)CCC2C3CC[C@]3(C)[C@@H](O)CC[C@@H]23)c1C` (stereo partly drawn), the growth was -12.7% (active).
`Cc1ccc(Cn2c(-c3nonc3N)nc3ccccc32)cc1`: the growth was 40.4% (inactive).
Still for that read-out and setting: to `O=C(Nc1ccccc1)OCC1OCOC(COC(=O)Nc2ccccc2)C1OC(=O)Nc1ccccc1` (stereo not drawn) belongs 69% (inactive); to `CC1=CNNc2c3ncnc-3ncn21`, 95.7% (inactive).
Consider `CCN(CC)c1cc(/C=C/c2ccc(OC)c(OC)c2)nc2cc(F)c(F)cc12`, for which the growth is -2.91% (active).
The same measure, in the same setting: to `CCCCCCCCCCCCOB(OCCCCCCCCCCCC)OCCCCCCCCCCCC` belongs 112% (inactive); to `c1ccn2nnnc2c1`, 101% (inactive); to `Nc1c(C(=O)Nc2c(Cl)cccc2Cl)sc2nc3c(cc12)CCCCC3`, 30% (inactive).
On to `COc1ccc(-n2c(C)cc(-c3ccccc3)c2C)cc1`, for which the growth is 35.2% (inactive).
For the compound `COc1cc2c(cc1OC)C1(C)N(CC2)C(=O)OC1(C)C` (stereo not drawn), the growth was 78.8% (inactive).
As for `COc1ccc(/C=C/c2nc(N3CCOCC3)c3nc(Cl)c(Cl)cc3n2)cc1OC`, the growth is 93.7% (inactive).
`Cc1cccc(NC(=O)c2sc3nc4c(cc3c2N)CCCC4)c1`: the growth was 44.3% (inactive).
On the same count and under the same terms, to `O=C(/C=C/c1ccccc1)n1c(-c2ccc(Cl)cc2)nc2ccccc21` belongs -14.6% (active).
As for `COc1cc(Cn2c(-c3nonc3N)nc3ccccc32)ccc1C`, the growth was 6.72% (active).
For `Clc1ccc(-c2nc(-c3ccco3)cn3ccnc23)cc1`, the growth is 36.8% (inactive).
On to `Oc1ccc(N=Cc2ccccc2)cc1`, for which the growth was 78.1% (inactive).
As for `CCCCCc1c(C)[nH]c(/C=c2\[nH]/c(=C3/C=c4ccccc4=N3)cc2OC)c1C`, the growth is -29.4% (active).
Consider `COc1cc2nc(Cl)nc(NCCO)c2cc1OC`, for which the growth was 79.7% (inactive).
With `CCC1CCc2nc3sc(C(=O)Nc4ccccc4C)c(N)c3cc2C1` (stereo not drawn), the growth was 33.2% (inactive).
The same measure, in the same setting: the same measure for `Cc1cc(Nc2nc(C(=O)Nc3ccccc3)nc3ccccc23)n[nH]1`: -1.3% (active).
Turning to `c1ccc2nc(-c3ccc4ccccc4n3)ccc2c1`, the growth is 97.3% (inactive).
The same measure, in the same setting: the same measure for `Clc1nc2ccccc2nc1CI`: 120% (inactive); for `Cc1cccc(NC(=O)c2sc3nc4c(cc3c2N)CCC4)c1C`: 8.64% (active); for `Clc1cccc(Cl)c1Cn1c(-c2cncs2)nc2ccccc21`: 125% (inactive).
Turning to `Clc1ccc(/C=C/c2nc(N3CCOCC3)c3nc(Cl)c(Cl)cc3n2)cc1`, the growth was 106% (inactive).
Take `Cc1cc(Nc2nc(-c3ccc(F)cc3)nc3ccccc23)n[nH]1`: the growth is 1.89% (active).
Consider `COC(=O)[C@H]1[C@H](OC)[C@@H](OC(=O)/C=C/c2ccncc2)CC2CN3CCc4c([nH]c5cc(OC)ccc45)[C@@H]3C[C@@H]21` (stereo partly drawn), for which the growth is 31.5% (inactive).
Regarding `CN(C)c1ncc(-c2ccc(C(F)(F)F)cc2)c(NC2CCCCCC2)n1`, the growth is 81.2% (inactive).
Take `CC(=O)Nc1ccc(S(=O)(=O)N2C(=O)CCC2C(=O)Nc2ccccc2)cc1` (stereo not drawn): the growth was 2.01% (active).

The test system of a further test is CCRF-CEM leukemia. The description is as above. The note with it: 10 µM unless noted.
As to `CC(=O)Nc1nc(C(=O)N2N=C(C)/C(=C/c3cccs3)C2=O)cs1`, the growth was 92.4% (inactive).
For the compound `CN1C(=O)[C@H]2c3c1cccc3[C@@]13NC(=O)O[C@H]1[C@H](CCC3(C)C)C2(C)C`, the growth was 94.5% (inactive).
The same measure, in the same setting: the same measure for `CC(=O)C1CCC(C)=CC1=O` (stereo not drawn): 100% (inactive); for `COc1cccc(-n2cc(-c3nc(Cl)c4ccccc4n3)nn2)c1`: 103% (inactive).
Take `Nc1c(C(=O)Nc2cccc(Cl)c2Cl)sc2nc3c(cc12)C(=O)CCC3`: the growth was 86.2% (inactive).
As for `COc1cc(/C=C2\CCCC3=C2NC(C)=NC3c2cc(OC)c(OC)c(OC)c2)cc(OC)c1OC` (stereo not drawn), the growth is -19.1% (active).
In the case of `O=c1[nH]c(-c2cn(-c3ccc(Cl)cc3)nn2)nc2ccccc12`, the growth was 98.6% (inactive).
In the case of `CC/C(=C(\c1ccc(O)cc1)c1ccc(OCCN(C)CCN(C)C(=O)CCC(=O)c2c(C)[nH]c(/C=C3\N=C(c4ccc[nH]4)C=C3OC)c2C)cc1)c1ccccc1`, the growth was 40.8% (inactive).
Still for that read-out and setting: the same measure for `Cc1cc(Nc2nc(-c3ccncc3)nc3ccccc23)n[nH]1`: 67.6% (inactive); for `COc1cc(C2C=C(C)N=C3SC=CN32)cc(OC)c1OC` (stereo not drawn): 105% (inactive); for `COC1=CC(c2ccc[nH]2)=N/C1=C\c1[nH]c(C)c(C(=O)CCC(=O)Oc2ccc3c(c2)CCC2C3CC[C@]3(C)[C@@H](O)CC[C@@H]23)c1C` (stereo partly drawn): 0.176% (active).
`Cc1ccc(Cn2c(-c3nonc3N)nc3ccccc32)cc1`: the growth is 67.2% (inactive).
Same read-out and setting: the same measure for `O=C(Nc1ccccc1)OCC1OCOC(COC(=O)Nc2ccccc2)C1OC(=O)Nc1ccccc1` (stereo not drawn): 29.5% (inactive); for `CC1=CNNc2c3ncnc-3ncn21`: 96.1% (inactive); for `CCN(CC)c1cc(/C=C/c2ccc(OC)c(OC)c2)nc2cc(F)c(F)cc12`: 29.7% (inactive).
As to `CCCCCCCCCCCCOB(OCCCCCCCCCCCC)OCCCCCCCCCCCC`, the growth was 95.3% (inactive).
Regarding `c1ccn2nnnc2c1`, the growth is 99.7% (inactive).
In the case of `Nc1c(C(=O)Nc2c(Cl)cccc2Cl)sc2nc3c(cc12)CCCCC3`, the growth is 43.7% (inactive).
`COc1ccc(-n2c(C)cc(-c3ccccc3)c2C)cc1`: the growth was 29.4% (inactive).
As for `COc1cc2c(cc1OC)C1(C)N(CC2)C(=O)OC1(C)C` (stereo not drawn), the growth is 106% (inactive).
For the compound `COc1ccc(/C=C/c2nc(N3CCOCC3)c3nc(Cl)c(Cl)cc3n2)cc1OC`, the growth is 99.3% (inactive).
Take `Cc1cccc(NC(=O)c2sc3nc4c(cc3c2N)CCCC4)c1`: the growth is 19.4% (inactive).
Consider `O=C(/C=C/c1ccccc1)n1c(-c2ccc(Cl)cc2)nc2ccccc21`, for which the growth is -23.9% (active).
The same measure, in the same setting: to `COc1cc(Cn2c(-c3nonc3N)nc3ccccc32)ccc1C` belongs 16.2% (inactive); to `Clc1ccc(-c2nc(-c3ccco3)cn3ccnc23)cc1`, 78.4% (inactive).
As for `Oc1ccc(N=Cc2ccccc2)cc1`, the growth was 5.42% (active).
Turning to `CCCCCc1c(C)[nH]c(/C=c2\[nH]/c(=C3/C=c4ccccc4=N3)cc2OC)c1C`, the growth was -19% (active).
Still for that read-out and setting: to `COc1cc2nc(Cl)nc(NCCO)c2cc1OC` belongs 98.8% (inactive).
As to `CCC1CCc2nc3sc(C(=O)Nc4ccccc4C)c(N)c3cc2C1` (stereo not drawn), the growth is 18.7% (inactive).
Still for that read-out and setting: the same measure for `Cc1cc(Nc2nc(C(=O)Nc3ccccc3)nc3ccccc23)n[nH]1`: 38.1% (inactive); for `c1ccc2nc(-c3ccc4ccccc4n3)ccc2c1`: 90% (inactive); for `Clc1nc2ccccc2nc1CI`: -4.61% (active).
Same read-out and setting: the same measure for `Cc1cccc(NC(=O)c2sc3nc4c(cc3c2N)CCC4)c1C`: 10.7% (inactive); for `Clc1cccc(Cl)c1Cn1c(-c2cncs2)nc2ccccc21`: 85% (inactive); for `Clc1ccc(/C=C/c2nc(N3CCOCC3)c3nc(Cl)c(Cl)cc3n2)cc1`: 106% (inactive).
As for `Cc1cc(Nc2nc(-c3ccc(F)cc3)nc3ccccc23)n[nH]1`, the growth was 44.5% (inactive).
With `COC(=O)[C@H]1[C@H](OC)[C@@H](OC(=O)/C=C/c2ccncc2)CC2CN3CCc4c([nH]c5cc(OC)ccc45)[C@@H]3C[C@@H]21` (stereo partly drawn), the growth was 57.5% (inactive).
For the compound `CN(C)c1ncc(-c2ccc(C(F)(F)F)cc2)c(NC2CCCCCC2)n1`, the growth is 45.5% (inactive).
Consider `CC(=O)Nc1ccc(S(=O)(=O)N2C(=O)CCC2C(=O)Nc2ccccc2)cc1` (stereo not drawn), for which the growth was 17.7% (inactive).

Values taken from PubChem BioAssay (NCI).
